Data as given in PubChem BioAssay (EPA / NIEHS).
“And” between values parts separate entries of the source, which are not always exact repeats. Equal entries are not always repeated. More than one record can exist for a structure, and the calls need not agree. The source made the active and inactive calls. The calls were made as follows: active = hit-call score of the fitted dose curve at least 0.9, where 1 is the maximum; inactive = score below 0.9.

These compounds were tested on Interferon-inducible T-cell alpha chemoattractant (ITAC), CXCL11 (gene 6373) (assay: BSK_hDFCGF_ITAC: BioMAP Diversity Plus: hDFCGF Assay for Interferon-inducible T-cell alpha chemoattractant (ITAC) Biomarker Activity (AID 2284251)). Conditions: primary human foreskin fibroblasts.
Method: BSK_hDFCGF is a cell-based, multiplexed-readout assay that uses foreskin fibroblast, a human skin primary cell, with measurements taken at 24 hours after chemical dosing in a 96-well plate.BSK_hDFCGF_ITAC is an assay component measured in the BSK_hDFCGF assay. It measures I-TAC antibody related to regulation of gene expression using ELISA technology.Data from the assay component BSK_hDFCGF_ITAC was analyzed at the endpoint, BSK_hDFCGF_ITAC, in the positive analysis fitting direction relative to DMSO as the negative control and baseline of activity. Using a type of binding reporter, gain or loss-of-signal activity can be used to understand protein changes. To generalize the intended target to other relatable targets, this assay endpoint is annotated to the 'cytokine' intended target family, where the subfamily is 'chemotactic factor'.
The levels of cell surface (or secreted, indicated by the prefix "s") biomarker endpoints were measured by ELISA. Overt cytotoxicity to cells in confluent adherent cultures (all systems other than the BT system) was assessed by measuring total protein levels using sulforhodamine B (SRB) staining in parallel cultures at the time of biomarker measurements, indicated as SRB endpoints. For proliferation assays for adherent cell types, individual cell types are cultured at sub-confluence and relative cell numbers quantified by SRB staining at time points optimized for each system (48 h: 3C and CASM3C systems; 72 h: BT and HDF3CGF systems; 96 h: SAg system). SRB was performed by staining cells with 0.1% SRB after fixation with 10% TCA and reading wells at 560 nm.Viability and proliferation of PBMC (T cells) was quantified by Alamar Blue reduction for the SAg and BT systems. For PBMC viability (referred to as PBMC Cytotoxicity within the assay endpoint names), cells were plated (75,000/well in a 96-well plate) and then chemical samples added for 1 h before addition of activators, SEB and TSST-1 (20 ng/mL final concentration each). Cells were incubated for 90 h. Then, Alamar Blue (20 uL/well) (Invitrogen, Cat DAL1100) was added for 6 h, and the plates were read with a fluorescence microplate reader at 546/580 nm (excitation/emission). For PBMC proliferation, cells were plated and activated as above but incubated for only 16 h prior to addition of Alamar Blue. Plates were read after 6 h.

Structure (SMILES) | outcome | AC50
C=C(C)C(=O)OCC(F)(F)C(F)(F)C(F)(F)C(F)F | inactive | 7.82 µM (active)
NS(=O)(=O)C(F)(F)C(F)(F)C(F)(F)C(F)(F)C(F)(F)C(F)(F)F | – | 43.1 µM (active) and 39.1 µM (active)
CCN(CCO)S(=O)(=O)C(F)(F)C(F)(F)C(F)(F)C(F)(F)C(F)(F)C(F)(F)C(F)(F)C(F)(F)F | – | 34.8 µM (active) and 24.3 µM (active)
O=S(=O)(Cl)C(F)(F)C(F)(F)C(F)(F)C(F)(F)C(F)(F)C(F)(F)C(F)(F)C(F)(F)F | inactive | –
FC(F)(F)C(F)(F)C(F)(F)CC1CO1 (stereo not given) | inactive | 5.97 µM (active)
O=C(F)C1(F)C(F)(F)C(F)(F)C(F)(F)C(F)(F)C1(F)F | inactive | –
C[Si](Cl)(Cl)CCC(F)(F)C(F)(F)C(F)(F)C(F)(F)C(F)(F)C(F)(F)F | inactive | 1.49 µM (active)
O=C(O)C(F)(F)C(F)(F)C(F)(F)C(F)(F)C(F)(F)C(F)(F)C(F)F | inactive | 0.577 µM (active)
NC(O)(C(F)(F)F)C(F)(F)F | inactive | –
CCN=C1C=CC(=C(c2ccc(N(CC)CC)cc2)c2ccc(N(CC)CC)cc2)c2ccccc21 | – | 704 nM (active) and 1.12 µM (active)
COC(F)(C(F)F)C(F)(F)F (stereo not given) | inactive | –
OCCCCC(F)(F)C(F)(F)C(F)(F)C(F)(F)F | inactive | –
OCC(F)(F)C(F)(F)C(F)(F)C(F)(F)C(F)(F)C(F)(F)CO | inactive | –
O=C(Cl)C(F)(F)C(F)(F)C(F)(F)C(F)(F)C(F)(F)C(F)(F)F | inactive | –
OCC(F)(F)C(F)(F)C(F)(F)CO | inactive | 9.21 µM (active)
CN(C(=O)C(F)(F)C(F)(F)C(F)(F)F)[Si](C)(C)C | inactive | –

Structure (SMILES) | outcome | AC50
C=CC(=O)OCCC(F)(F)C(F)(F)C(F)(F)C(F)(F)F | – | 25 µM (active) and 21.5 µM (active)
OCC(O)CC(F)(F)C(F)(F)C(F)(F)C(F)(F)C(F)(F)C(F)(F)C(F)(F)C(F)(F)F (stereo not given) | inactive | –
O=S(=O)(O)CCC(F)(F)C(F)(F)C(F)(F)C(F)(F)C(F)(F)C(F)(F)C(F)(F)C(F)(F)F | inactive | 30 µM (active)
O=S(=O)(OCC(F)(F)F)C(F)(F)C(F)(F)C(F)(F)C(F)(F)F | – | 30 µM (active)
OCC(O)CC(F)(F)C(F)(F)C(F)(F)C(F)(F)F (stereo not given) | inactive | –
FC(F)(F)C(F)(F)C(F)(F)C(F)(F)C(F)(F)C(F)(F)C(F)(F)CCI | inactive | 3.33 µM (active)
NCC(F)(F)C(F)(F)C(F)(F)C(F)(F)C(F)(F)C(F)(F)F | inactive | –
O=C(O)C(F)(F)C(F)(F)C(F)(F)C(=O)O | inactive | –
O=S(=O)(O)CCC(F)(F)C(F)(F)C(F)(F)C(F)(F)F | inactive | 0.931 µM (active)
OCC(F)(F)C(F)(F)C(F)(F)C(F)(F)C(F)(F)C(F)(F)C(F)(F)C(F)(F)CO | – | 44.9 µM (active) and 43 µM (active)
O=C(Cl)C(F)(F)C(F)(F)C(F)(F)C(F)(F)C(F)(F)C(F)(F)C(F)(F)F | inactive | –
C=CC(=O)OCC(F)(F)C(F)(F)C(F)(F)C(F)(F)C(F)(F)C(F)(F)C(F)(F)C(F)F | – | 30 µM (active)
CO[Si](C)(CCC(F)(F)C(F)(F)C(F)(F)C(F)(F)C(F)(F)C(F)(F)F)OC | inactive | –
CNS(=O)(=O)C(F)(F)C(F)(F)C(F)(F)C(F)(F)C(F)(F)C(F)(F)C(F)(F)C(F)(F)F | inactive | –
O=C(O)C(F)(F)C(F)(F)C(F)(F)OC(F)(C(F)(F)F)C(F)(F)F | inactive | –
O=C(O)CCC(F)(F)C(F)(F)C(F)(F)F | inactive | –
